Results on 20 compounds are retold here after PubChem BioAssay (NCATS).

Molecules are shown by their SMILES. The source made the active and inactive calls. Calls follow the shape of the dose curve; as a rule, active = well fitted curve in the direction sought with a large enough effect (not every such curve was filed as active); inconclusive = small, poorly fitted or top-dose-only effect, or effect the other way, or another doubt; inactive = no such curve, though single readings can be large or run the other way.

Pyruvate kinase PKM (Homo sapiens), sequence (P14618 whole entry, looked up): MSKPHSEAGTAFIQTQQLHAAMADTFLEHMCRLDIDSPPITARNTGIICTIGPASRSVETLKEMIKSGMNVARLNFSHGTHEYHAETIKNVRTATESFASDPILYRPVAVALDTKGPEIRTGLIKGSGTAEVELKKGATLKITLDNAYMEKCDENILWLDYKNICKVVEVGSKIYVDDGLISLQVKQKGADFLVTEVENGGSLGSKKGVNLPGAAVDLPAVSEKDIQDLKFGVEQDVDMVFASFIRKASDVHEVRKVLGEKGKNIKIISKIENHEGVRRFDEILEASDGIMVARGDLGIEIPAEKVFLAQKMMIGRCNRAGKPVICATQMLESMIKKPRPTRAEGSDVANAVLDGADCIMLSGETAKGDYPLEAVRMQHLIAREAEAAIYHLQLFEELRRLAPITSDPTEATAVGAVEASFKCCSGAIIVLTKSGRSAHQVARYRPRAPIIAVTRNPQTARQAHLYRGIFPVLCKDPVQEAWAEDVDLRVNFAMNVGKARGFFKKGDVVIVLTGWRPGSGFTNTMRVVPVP

The assay addresses Pyruvate kinase PKM (Homo sapiens) (UniProt P14618). As to the kind of experiment: qHTS Assay for Activators of Human Muscle Pyruvate Kinase (AID 954). Conditions: purified human muscle pyruvate kinase, luciferase-coupled luminescence, 1 h; series mostly up to 57.5 µM. The protocol: NIH Molecular Libraries Screening Centers Network [MLSCN]
NIH Chemical Genomics Center [NCGC]
Wael M. Rabeh, Lyudmila Nedyalkova and Hee-Wan Park [Structural Genomics Consortium, 100 College St. Toronto, Ontario, Canada]
Human pyruvate kinase muscle 2 enzyme was supplied as a highly purified (>95% pure) preparation by the Structural Genomics Consortium in Toronto (Ontario, Canada) and was assayed for its ability to generate ATP from ADP using phosphoenolpyruvate (PEP) as a substrate. ATP generation was detected in a coupled reaction by luciferase-mediated luminescence, an ATP-dependent process. Pyruvate kinase substrates, PEP and ADP, were present in the assay at Km and approximately […]-fold below Km respectively. The enzyme was assayed at an intermediate level of activity to screen for inhibitors and activators.
NCGC Assay Protocol Summary:
Three uL of substrate mix (final concentration, 50 mM imidazole pH 7.2, 50 mM KCl, 7 mM MgCl2, 0.5 mM PEP, 0.1 mM ADP, 0.01% Tween 20, 0.05% BSA) was dispensed into 1536 well plates. 23 nL of compound were delivered by a pin tool and 1 uL of enzyme mix (final concentration, 0.1 nM pyruvate kinase, 50 mM imidazole pH 7.2, 0.05% BSA) was added. Plates were incubated at room temperature for 1 hour. Two uL of detection and kinase stop mix (PKLight, Cambrex) was added, the plates centrifuged, and luminescence read by a ViewLux (Perkin Elmer) at 5 second exposure/plate. Data were normalized to the uninhibited and AC100 inhibition (no enzyme or 110 uM N-methyl-2,3-diphenyl-1,2,4-thiadiazol-5-imine; CID: 682802; LOPAC-S-4063). To monitor activation, 0.3 nM pyruvate kinase was included in one control column.
On the technique in general: In qHTS, concentration-response curves come from the screen itself.
For the compound `CCCCN1C2CCC1CC(OC(c1ccc(F)cc1)c1ccc(F)cc1)C2` (stereo not given), the compound was called inactive.

For `CCCCCCC(C)(C)c1ccc([C@@H]2C[C@H](O)CC[C@@H]2CCCO)c(O)c1`, the outcome was inactive.

With `NNCc1cccc(O)c1`, the compound was classed as inactive.

As for `NCC#Cc1ccccc1`, the result was inactive.

On to `COc1ccc(OC)c([C@H](O)[C@H](C)N)c1`, for which the compound was classed as inactive.

On to `COc1cc(C=C(C#N)C#N)cc(O)c1O`, for which the compound was called inactive.

Regarding `C[C@H](NC(C)(C)C)C(=O)c1cccc(Cl)c1`, the result was inactive.

For the compound `NC[C@H](O)c1ccc(O)cc1`, the result was inactive.

`CN1CC[C@]2(C)c3cc(O)ccc3N(C)[C@@H]12`: the compound was classed as inactive.

For `CS(=N)(=O)CC[C@@H](N)C(=O)O` (stereo not given in full), the compound was classed as inactive.

With `C[N+]1(C)[C@@H]2CC[C@H]1CC(OC(=O)[C@@H](CO)c1ccccc1)C2` (stereo not given in full), the result was inactive.

For `N#C/C(=C\c1ccc(O)c(O)c1)C(N)=S`, the outcome was inactive.

As to `O=C(OC1CCN(CCCl)CC1)C(c1ccccc1)c1ccccc1`, the compound was classed as inactive.

On to `C#CCN(C)[C@@H](C)Cc1ccccc1`, for which the compound was called inactive.

Consider `CCc1c(C(=O)OC)ncc2[nH]c3cc(OC)c(OC)cc3c12`, for which the compound was called inactive.

Take `C[C@H]1OC[C@@H](C[N+](C)(C)C)O1`: the compound was classed as inactive.

On to `CC(C)N(CC[C@@](C(N)=O)(c1ccccc1)c1ccccn1)C(C)C`, for which the call was inactive.

As to `C[C@]12CC[C@H](O)C[C@@H]1CC[C@H]1[C@H]2CC[C@]2(C)C(=O)CC[C@@H]12`, the compound was classed as inactive.

Regarding `CCCN(CCC)C(=O)Cc1c(-c2ccc(Cl)cc2)nc2c(Cl)cc(Cl)cn12`, the compound was called inactive.

As for `CC[C@@]1(c2ccc(N)cc2)CCC(=O)NC1=O`, the compound was called inactive.
